Data as given in ChEMBL document CHEMBL3433997, “St. Jude Leishmania screening dataset” (2016).

Experiments:
Assay type in all cases: functional
[1] = target: Solute carrier family 2, facilitated glucose transporter member 1 (Homo sapiens) (UniProt P11166); assay: ST_JUDE_LEISH: Cytotoxicity at 2uM final concentration against transgenic Leishmania Mexicana promastigotes LmGLUT1 that are glucose transport deficient and complemented with the human glucose transporter GLUT1. Activity is measured by DNA content using SYBR green in vitro
Chain of Solute carrier family 2, facilitated glucose transporter member 1 (Homo sapiens) (P11166 whole entry): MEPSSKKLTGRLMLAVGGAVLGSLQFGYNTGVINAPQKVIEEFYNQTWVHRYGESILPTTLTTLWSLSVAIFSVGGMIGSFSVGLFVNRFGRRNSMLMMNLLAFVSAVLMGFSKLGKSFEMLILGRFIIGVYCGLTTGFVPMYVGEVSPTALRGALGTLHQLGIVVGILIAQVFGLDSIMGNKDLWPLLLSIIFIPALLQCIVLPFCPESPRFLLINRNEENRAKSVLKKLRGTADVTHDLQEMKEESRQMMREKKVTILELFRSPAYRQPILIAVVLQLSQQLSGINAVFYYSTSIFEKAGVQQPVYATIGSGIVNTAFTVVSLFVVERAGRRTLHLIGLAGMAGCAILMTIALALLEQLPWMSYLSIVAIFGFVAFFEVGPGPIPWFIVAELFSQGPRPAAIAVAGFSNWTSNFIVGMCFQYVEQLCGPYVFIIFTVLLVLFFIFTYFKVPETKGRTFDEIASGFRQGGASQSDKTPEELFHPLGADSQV

[2] = target: Hexose transporter 1 (Plasmodium falciparum) (UniProt O97467); assay: ST_JUDE_LEISH: Cytotoxicity at 2uM final concentration against transgenic Leishmania Mexicana promastigotes LmPfHT that are glucose transport deficient and complemented with the Plasmodium falciparum hexose transporter. Activity is measured by DNA content using SYBR green in vitro
[3] = target: Glucose transporter (Leishmania mexicana) (UniProt O61059); assay: ST_JUDE_LEISH: Cytotoxicity at 2uM final concentration against transgenic Leishmania Mexicana promastigotes LmGT2 that are glucose transport deficient and complemented with the L. Mexicana glucose transporter 2. Activity is measured by DNA content using SYBR green in vitro

Compound | inhibition [1] [%] | inhibition [2] [%] | inhibition [3] [%]
COc1ccccc1CNc1ccnc(N2CC(Oc3ccc(F)cc3)C2)n1 | -2.09 | 0.57 | -2.53
O=C(Nc1cccc(OCc2ccccc2)c1)c1ccc(CN2CCC(Cc3ccccc3)CC2)cc1 | -0.83 | -1.67 | -0.42
Cc1cc(C)c(O)c(-c2cc(C(=O)Nc3ccc(S(=O)(=O)N4CC(C)OC(C)C4)cc3)[nH]n2)c1 (stereo unspecified) | 3.1 | 1.95 | 0.01
CCOc1c(N2CCN(CCCCNC(=O)c3ccc(NC(=O)c4ccc(Cl)cc4)cc3)CC2)ccc2ccccc12 | 0.72 | 0.48 | 0.9
CN(C)CCOc1ccc(-n2c(-c3nonc3N)nc3cncc(-c4ccc(F)cc4)c32)cc1 | 3.17 | 3.94 | 2.52
CCN(CC)S(=O)(=O)c1ccc(C(C)NC(=O)c2ccccc2COc2ccccc2)cc1 (stereo unspecified) | 6.67 | 5.1 | 5.03
O=C(c1ccc(Cl)cc1)N1CCOC(CCN2CCC(c3ccccc3)CC2)(c2ccc(Cl)c(Cl)c2)C1 (stereo unspecified) | 0.85 | -0.89 | -0.89
CCN1CCN(c2cc(C)c3cc(NC(=O)c4ccc(Br)o4)ccc3n2)CC1 | 6.38 | 6.62 | 8.17
CCCCCCCN1CC[C@@H](CCCc2ccnc3ccc(OCCCCNC(N)=O)cc23)[C@@H](CC)C1 | 2.24 | 4.54 | 2.79
C=CCOc1ccc(CNC2CCN(Cc3ccccc3)CC2)cc1Br | 2.99 | 4.16 | 0.3
CC(C)CCN1CCC(Oc2ccc(NC(=O)c3cccs3)cc2Cl)CC1 | 0.82 | 4.49 | 3.68
Fc1cccc(COc2ccc(Nc3ncnc4sc(C#Cc5ncc[nH]5)cc34)cc2Cl)c1 | 0.39 | -0.11 | -0.59
